# Measured values taken from PubChem BioAssay AID1159524 (National Center for Advancing Translational Sciences (NCATS), 2015).
# Among all 410,000 compounds or so, about 5,100 (1.2%) were called active. Entries that show only a call come without a potency. Another 8% or so got no clear call; they are omitted. Calls follow the shape of the full dose curve; tested in HEK293T cells. For the sample, actives were picked, then their nearest neighbours and some compounds at random.
# Experiment: High Throughput Screening for Foot and Mouth Disease Virus Antivirals; also: read-out not given here; nearly all actives have a fitted effect of over 45% in size
# Settings: FMDV antiviral cell-based qHTS; series mostly up to 57.9 µM
# Potency is read from the fitted curve at half-maximal effect.
row,SMILES,Potency
1,CC(C)CCNC(=O)c1ccc2c(Cl)c3c(nc2c1)CCC3,inactive
2,O=C(OCC(=O)N1CCN(C(=O)c2ccco2)CC1)c1ccc(Cl)c(Cl)c1,inactive
3,CCc1cc2c(NC3CCCC3)ncnc2s1,25.1 µM (active)
4,Cc1ccc(C)c(N2CCN(C(=O)CCc3c(C)nc4c(c3C)c(=O)n(C)c(=O)n4C)CC2)c1,inactive
5,CCOC(=O)c1cc2c(=O)n3ccccc3nc2n(CCCOC)c1=NC(=O)C(C)Oc1ccccc1 (stereo not given),inactive
6,O=C(Nc1cc(C(=O)Nc2ccc(S(=O)(=O)O)cc2)cc(C(=O)Nc2ccc(S(=O)(=O)O)cc2)c1)Nc1cc(C(=O)Nc2ccc(S(=O)(=O)O)cc2)cc(C(=O)Nc2ccc(S(=O)(=O)O)cc2)c1,inactive
7,Cc1csc(NC(=O)C2CCN(S(=O)(=O)c3ccccc3)CC2)n1,inactive
8,Nc1nc2c(ncn2[C@@H]2O[C@H](COP(=O)(O)OP(=O)(O)OP(=O)(O)O)[C@@H](O)C2O)c(=O)[nH]1 (stereo not given in full),inactive
9,O=C(CSc1ncc(CO)n1Cc1ccc(Cl)cc1)NCc1ccc(F)cc1,inactive
10,COC(=O)c1ccc(NC(=O)CCc2c(C)nn(-c3ccc(N4CCCC4)nn3)c2C)cc1,inactive
11,O=c1c(-c2ccc(F)cc2)nc2cnc(N3CCOCC3)nc2n1-c1ccccc1,inactive
12,Cc1c(O)cc(O)c2c(=O)c(-c3ccc(O)cc3)coc12,inactive
13,O=C(c1ccccc1)N1CCN(c2cc(-c3ccccc3)nc3cc(-c4cccc(Cl)c4)nn23)CC1,25.1 µM (active)
14,Cc1[nH]c(=O)c(C(=O)/C=C/c2ccccc2)c2c1CCCC2,12.6 µM (active)
15,CC(C)C1=CC2=CC[C@H]3[C@](C)(C(=O)O)CCC[C@]3(C)C2CC1 (stereo not given in full),inactive
16,COc1ccc(CNC(=O)COc2ccccc2C(=O)c2cnn(-c3ccccc3)c2)cc1OC,inactive
17,Cc1ccc(CC2(O)CCN(CCOc3ccc(O)cc3)CC2)cc1,inactive
18,CCOC(=O)c1c(C(C#N)C#N)cc(C)nc1C,inactive
19,CC(=O)c1c(C)[nH]c(C(=O)Nc2cc(S(=O)(=O)N(C)C)ccc2C)c1C,inactive
20,O=C(CSc1ccccc1)Nc1cc(Cl)ccc1Oc1ccccc1,inactive
21,Cc1ccc(S(=O)(=O)N(C)CC(=O)NCCc2c[nH]c3ccccc23)cc1,15.8 µM (active)
22,COC1C[C@@H](O[C@@H]2C(C)C(=O)OC(C)C(C)C(O)C(C)C(=O)[C@@]3(CO3)CC(C)C(OC3OC(C)CC(N(C)C)C3O)C2C)OC(C)[C@@H]1O (stereo not given in full),inactive
23,COc1cccc(CNC(=O)c2ccc3c(Cl)c4c(nc3c2)CCCC4)c1,inactive
24,CC(=O)Nc1ccc(S(=O)(=O)N2CCN(c3ccccc3)CC2)cc1,inactive

row,SMILES,Potency
1,COc1ccc(C(CCN(Cc2ccc(OC)c(OC)c2)C(=O)CCl)c2ccccc2)cc1 (stereo not given),31.6 µM (active)
2,CC(C)(C)n1ncc2c(=O)n(Cc3ccc(Cl)cc3)cnc21,25.1 µM (active)
3,O=C(c1cc(C(F)(F)F)cc(C(F)(F)F)c1)N1CCC2(CCCN(Cc3ccncc3)C2)CC1,inactive
4,CC1(C(=O)O)CCN1C(=O)/C=C/c1ccccc1 (stereo not given),inactive
5,CC(C)c1csc(CN2CCC(CO)(Cc3ccccc3)CC2)n1,inactive
6,O=C(COC(=O)c1ccccc1)c1ccc2c(c1)OCCO2,12.6 µM (active)
7,CCc1nc2c(OCc3ccc(Cl)cc3Cl)cccn2c1N(C)C(=O)C(C)C,31.6 µM (active)
8,CCCNc1ncnc2c1c(-c1ccccc1)cn2-c1ccc(OCC)cc1,inactive
9,CC(C)(CNC(=O)c1ccc(Cl)c(S(=O)(=O)N2CCc3ccccc3C2)c1)N1CCOCC1,12.6 µM (active)
10,O=C(COC(=O)C1(c2ccc(F)cc2)CCCC1)N1CCNC1=O,inactive
11,COCCn1c(=O)c(-c2cc(F)cc(F)c2)nc2cncnc21,inactive
12,O=C(c1ccco1)N1CCC2(CC1)CN(c1ncccn1)C2,inactive
13,NS(=O)(=O)c1ccc(NC(=O)COc2ccc(S(=O)(=O)NC3CCCCC3)cc2)cc1,inactive
14,Cc1nnnn1/C(=C\c1ccccc1)C(=O)OCC(=O)N1CC2(C)CC1CC(C)(C)C2 (stereo not given),31.6 µM (active)
15,COc1ccc(Nc2ncc(C(=O)Nc3cc(C)ccc3OC)c3ccccc23)cc1,inactive
16,COc1cc2c(cc1O)C(SC)=NC(C)(C)C2,20 µM (active)
17,Cn1cnc([N+](=O)[O-])c1Sc1ccccc1,28.2 µM (active)
18,COc1cc(C(=O)NNC(=O)c2ccc(S(=O)(=O)N3CCCCC3)cc2)cc(OC)c1OC,inactive
19,CC1CN(Cc2nc3c(c(=O)n(C)c(=O)n3C)n2Cc2cccc(Cl)c2)CC(C)O1 (stereo not given),inactive
20,N[C@H](C(=O)O)c1ccc(C(=O)O)c(O)c1,inactive
21,O=c1cc(CN2CCN(S(=O)(=O)/C=C/c3ccccc3)CC2)c2ccc(O)cc2o1,inactive
22,CCc1nc2cccnc2n1-c1ccc(C(=O)O)cc1,inactive
23,Cc1ccccc1-c1nc(N(C)Cc2ccco2)c2ccccc2n1,inactive
24,COC(=O)N1CCC[C@@]2(CCN(C(=O)NC(C)C)C2)C1,inactive

row,SMILES,Potency
1,Cc1ccc(C)n1-c1nnc(N2CCC(C(=O)NCc3ccc(F)cc3)CC2)s1,inactive
2,CC1CC(C)CN(C/C=C/c2ccccc2[N+](=O)[O-])C1 (stereo not given),inactive
3,COc1cccc(CN(C)CC(=O)NCc2ccccc2Cl)c1OC,inactive
4,O=c1c(-c2cc(F)cc(F)c2)nc2cnc(Oc3ccccc3)nc2n1C[C@H]1CCCO1,inactive
5,C#Cc1cc(N2CCN(C(=O)c3ccoc3)CC2)n2nc(-c3cccc(Cl)c3)cc2n1,11.2 µM (active)
6,COc1ccc(Nc2cc(C(=O)NCCCN(C)c3ccccc3)c3ccccc3n2)c(OC)c1,inactive
7,O=c1c2sccc2nc(SCc2cc(=O)n3ccccc3n2)n1-c1ccc(Br)cc1,inactive
8,Cc1ccc(CNC(=O)c2c(O)nc3c(C)cccn3c2=O)cc1,inactive
9,COc1cccc(Cn2c(=O)cnc3cncnc32)c1,inactive
10,Cc1ccc(S(=O)(=O)N2CCOCC2)cc1NC(=O)c1ccncc1,inactive
11,CCN1CCc2nc3sc(C(=O)Nc4ccccc4OC(F)(F)F)c(N)c3cc2C1,inactive
12,Cc1ccnc(NS(=O)(=O)c2ccc(NC(=O)c3ccc(S(=O)(=O)N(C)C)cc3)cc2)n1,inactive
13,CC1(C)OC2CC3C4CCC5=CC(=O)CCC5(C)C4(F)C(O)CC3(C)[C@]2(C(=O)CCl)O1 (stereo not given in full),inactive
14,CC(C)CNC(=O)C1CCCN(S(=O)(=O)c2ccc(-n3cnnn3)cc2)C1 (stereo not given),inactive
15,COc1ccc(-c2noc(-c3ccc(N4CCN(c5ccccc5)CC4)c([N+](=O)[O-])c3)n2)cc1OC,inactive
16,Cc1ccccc1-c1nc(CS(=O)(=O)CC(=O)Nc2cc(Cl)cc(Cl)c2)c(C)o1,inactive
17,CCOc1cccc2sc(N3CCN(C(=O)C4CC4)CC3)nc12,inactive
18,COc1ccc(-c2nc3ccccc3s2)cc1NC(=O)COc1ccccc1C,inactive
19,CC(C)NC[C@H](O)c1ccc2ccccc2c1,inactive
20,CCCn1ccc2c(OCC(=O)NCc3ccc(F)cc3)cccc2c1=O,inactive
21,Cc1cc(C(=O)COC(=O)c2cccs2)c(C)n1-c1c(C)n(C)n(-c2ccccc2)c1=O,inactive
22,O=C(NCC1Cc2cc(F)cc(-c3cnccn3)c2O1)C1COc2ccccc2O1 (stereo not given),inactive
23,CCOC(=O)c1cc(OC(=O)c2ccccc2Cl)n(-c2ccccc2)n1,inactive
24,COc1ccc(Cn2ccnc2SCC(=O)NCc2ccco2)cc1,inactive

row,SMILES,Potency
1,COc1ccc(S(=O)(=O)N2CCCCCC2)cc1C(=O)N(C)Cc1cccc(OC)c1OC,inactive
2,CN(C)S(=O)(=O)c1ccc(C(=O)NCC(C)(C)N2CCOCC2)cc1,inactive
3,COc1ccc(/C=C2\NC(=O)[C@@H]3Cc4ccccc4CN3C2=O)cc1,inactive
4,O=c1cnc2cnc(Nc3ccccc3)nc2n1Cc1ccc(F)cc1,inactive
5,CCN(CC)CCCC(C)n1c2nc(=O)[nH]c(=O)c-2nc2cc(Cl)ccc21 (stereo not given),11.2 µM (active)
6,COc1ccc(-c2nn(C)c(=O)c3ccccc23)cc1CNC(=O)C1CCCCC1,inactive
7,Cc1ccc(CC(=O)Nc2cccc(C#N)c2)cc1,inactive
8,CCOC(=O)C(=Cc1ccccc1OC)C(=O)OCC,28.2 µM (active)
9,C=C1C(=O)C23C(O)C1CCC2[C@]12COC3(O)C(O)C1C(C)(C)CC[C@H]2O (stereo not given in full),28.2 µM (active)
10,C=C1C([C@@]2(C)C(OC(C)=O)CC(=O)O[C@@](C)(COC(C)=O)C2CC(=O)OC)C(OC=O)C(OC(=O)C(O)C(C)CC)[C@]2(C)C(c3ccoc3)CC(=O)C12O (stereo not given in full),inactive
11,COc1ccc(N2CCN(C3=NS(=O)(=O)C(c4cccc(Br)c4)=C3C)CC2)cc1,inactive
12,COc1ccc(CCCOC(Cn2ccnc2)c2ccc(OC)cc2)cc1 (stereo not given),inactive
13,Cc1cccc(-n2c(SCC(N)=O)nc3c(c2=O)C2(CCCCC2)Cc2ccccc2-3)c1,14.1 µM (active)
14,O=C(CSCc1cnn(-c2ccccc2)c1-n1cccc1)NCc1ccc(Cl)cc1,inactive
15,COc1ccc(-c2cc(C(=O)NCc3cc(OC)c(OC)c(OC)c3)[nH]n2)cc1,inactive
16,CCOC(=O)c1cc2c(=O)n3ccccc3nc2n(CCCOC)c1=NC(=O)C(C)(C)Oc1ccc(Cl)cc1,inactive
17,Cc1nc2cc(NC(=O)[C@@H]3C[C@@H](Sc4ccccn4)CN3Cc3ccccc3C)ccc2s1,inactive
18,Cc1cc(C)c2oc(-c3cccc(NC(=O)c4cccc(F)c4)c3C)nc2c1,inactive
19,C=CCN1CCN(C(=O)CCCc2ccccc2)CC1,14.1 µM (active)
20,CCN1CCN(Cc2c(O)ccc3oc(C)c(C(=O)Nc4ccc(C)cc4C)c23)CC1,inactive
21,COC(=O)N1CCC2(CCCN(c3ccncc3)C2)CC1,inactive
22,COc1cccc(-c2nc3ccc(N4CCN(C)CC4)cc3[nH]2)c1,14.1 µM (active)
23,CCn1c(SCC(=O)Nc2nc(C)cs2)nnc1C(C)NC(=O)c1ccccc1 (stereo not given),inactive
